Screens deposited in PubChem by National Center for Advancing Translational Sciences (NCATS).
This is a sample that favours compounds with a hit; in the whole collection about 14% have one here.
HCMV antiviral – human cytomegalovirus inhibition; HFF cells, HCMV-luciferase reporter, 72 h; hits give low values; activity change, negative = inhibition, % at 57.5 µM; 410,000 compounds, 4.5% hits; AID 1259415; in the data active = activity change below about -60%; inconclusive = no clear call, values can overlap the other calls; inactive = above about -39%
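After 16 h attachment at 37C, HFF cells received test compound and HCMV-luciferase (1 PFU/cell); reporter luminescence read 72 h later, data normalized against buffer-only and known inhibitor Salinomycin.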
LASV entry inh – Lassa virus entry inhibition | AID 540256 | Lassa virus pseudotype entry inhibition, cell reporter | Potency, µM (titrated, usually from 37.9 µM), inactives show at the highest dose activity change, negative = inhibition, usual class: inhibitors | 300,000 compounds, 1.2% hits; calls by dose curve; tested in HEK293 cells; note: potency is the fitted concentration of half-maximal effect; nearly all actives have a fitted effect of over 50% in size
HCV inhibitor – blocks hepatitis C virus; Potency, µM (highest dose often 41.8 µM), for inactives: at the top dose activity change, negative = inhibition, actives largely listed as inhibitors; AID 651820; Huh7.5.1 HCVcc-Cre infection, luciferase reporter, 44 h; 340,000 compounds, 3.4% hits; note: potency is the fitted concentration of half-maximal effect
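1,000 cells/well; 4 h culture; + compound; + HCVcc-Cre (~0.5 moi); 44 h; luciferase substrate, RT 15 min; read 15 sec.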
Pf growth 48h – P. falciparum growth inhibition at 48 hours (one generation); Potency, µM (doses to about 28.7 µM), without a hit: at the top dose activity change, negative = inhibition, actives largely listed as inhibitors; 310,000 compounds, 5.9% hits; P. falciparum luciferase growth in erythrocytes, 48 h; AID 504832; note: potency is the fitted concentration of half-maximal effect
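Read-out is firefly luciferase luminescence from an integrated reporter in P. falciparum, so falling signal marks reduced parasite growth. Infected erythrocytes were at 2% hematocrit and 0.1% parasitemia (final) in Albumax-supplemented RPMI 1640.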
Marburg entry inh – Marburg virus entry inhibition. Marburg virus pseudotyped entry inhibition, cell reporter. Potency, µM (series often up to 37.8 µM), inactives show top-dose activity change, negative = inhibition, usual class: inhibitors. 300,000 compounds, 1.8% hits. AID 540276; calls by dose curve; tested in HEK293 cells; note: potency is the fitted concentration of half-maximal effect
Pf growth 96h – P. falciparum growth inhibition at 96 hour, primary screen for plastid delayed-death inhibitors; 320,000 compounds, 6.9% hits; P. falciparum luciferase reporter growth, 96 h; Potency, µM (doses to about 28.7 µM), inactives show at the highest dose activity change, negative = inhibition, actives largely listed as inhibitors; note: potency is the fitted concentration of half-maximal effect
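Readout is luminescence from an integrated firefly luciferase in P. falciparum. Red cells, 2% hematocrit and 0.05% parasitemia final, were cultured with compound through two parasite generations (96 hours) at 37 C, 5% CO2.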
Active calls of the source: *; ? = inconclusive; nt = no result shown; [ ] = another dose, or the depositor's remark. Unless noted, calls come from the whole dose curve; as a rule, active = well fitted inhibition curve with a large enough effect; inconclusive = small, poorly fitted or top-dose-only effect, or another doubt; inactive = no such curve, though single readings can be large or run the other way. % is set by controls: 0 for no effect and ±100 for the full control effect.

SMILES | HCMV antiviral | LASV entry inh | HCV inhibitor | Pf growth 48h | Marburg entry inh | Pf growth 96h
Cc1ccccc1NC(=O)c1cccc(N2C(=O)C3C4CC(C(Br)C4Br)C3C2=O)c1 (stereo not drawn) | 34 | nt | 6% | -25% | nt | 9.3µM*
C=C1C(=O)O[C@@H]2[C@H]3O[C@]3(C)CC/C=C(\C)CC[C@@H]12 | -12 | nt | -11% | nt | 22µM* | nt
COc1ccc(N(CC(=O)NN=C2CCCCCCC2)S(=O)(=O)c2ccccc2)cc1 | -64* | 11% | 9% | -18% | -11% | -20%
Cc1c(Cl)cccc1NS(=O)(=O)c1ccccc1 | -10 | 21% | 5% | nt | 3% | nt
Cc1nc2c(-c3ccccc3)c[nH]n2c(=O)c1Cc1ccccc1 | -99* | ? | ? | 105% | 9.2µM* | 60%
O=C(Cc1csc(NC(=O)c2ccc(F)cc2)n1)NO | 12 | -13% | 2% | ? | -28%[46.1 µM] | 8.3µM*
Cc1nn(Cc2ccccc2)c(Cl)c1C(=O)OCC(=O)Nc1cccc2ccccc12 | -16 | 8% | -21% | 13% | ? | 18%
Cc1ccc(S(=O)(=O)N2CCCN(c3nc4cc(C)ccc4cc3C#N)CC2)cc1 | -40 | -19% | 22µM* | ? | ? | ?
O=C1CCSC2(C(=O)N(Cc3ccc(F)cc3)c3ccccc32)N1c1ccc(F)c(F)c1 (stereo not drawn) | 0 | 15%[46.1 µM] | nt | nt | nt | nt
CCCCCn1nc(C)c(/C=N\NC(=O)c2cc(C)oc2C)c1C | -4 | -6% | ? | 13µM* | 2% | -26%
O=C(NC1CCCCCC1)C1CCN(S(=O)(=O)c2c(Cl)cccc2Cl)CC1 | 1 | -17% | -22% | ? | 13% | -28%
CCOC(=O)C1=C(CSc2nc(CC)c(C)cc2C#N)OC(N)=C(C#N)C1c1ccc(OC)cc1 (stereo not drawn) | 25 | -1% | ? | ? | -1% | ?
Cc1ccc(N(CC(=O)Nc2cc(Cl)ccc2Oc2ccccc2)S(C)(=O)=O)c(C)c1 | -10 | ? | 11µM* | nt | ? | 12µM*
COc1cc(C2C(C(=O)OC(C)C)=C(C)N=C3SCCC(=O)N32)ccc1OCc1ccccc1 (stereo not drawn) | -7 | -26%[46.1 µM] | nt | nt | ? | nt
COC(=O)c1ccc(OCC2c3cc(OC)c(OC)cc3CCN2C(=O)Cc2ccccc2)cc1 (stereo not drawn) | 2 | ? | nt | nt | nt | nt
CC(C)CCn1c(SCc2c(F)cccc2Cl)nc2ccsc2c1=O | 14 | -10%[46.1 µM] | nt | nt | nt | nt
COc1ccccc1Nc1nc(N)nc(CSc2ncccn2)n1 | 33 | 7% | -3% | 60% | 7% | ?
CC(C)(C)c1cc(C(=O)NNc2ccc(OC(F)(F)F)cc2)n(Cc2ccccc2)n1 | 12 | ? | ? | ? | ? | ?
Cc1ccc(Cc2nnc3n(-c4ccccc4)nc(C(=O)c4ccccc4)n3c2=O)cc1 | ? | ? | ? | 13µM* | ? | 13µM*
CN(Cc1cnccn1)Cc1ccccc1OCC(O)CN1CCc2ccccc2C1 (stereo not drawn) | -21 | -4%[46.1 µM] | -13% | 12µM* | ? | 14%
CCOC(CNC(=O)c1ccc2nc(N3CCC(C)CC3)sc2c1)OCC | 58 | -3% | -10% | ? | ? | 9.3µM*
O=C1CCSC2(C(=O)N(Cc3ccc(F)cc3)c3ccccc32)N1c1cccc(F)c1 (stereo not drawn) | 0 | ? | nt | nt | nt | nt
O=C(NCc1ccccc1F)Nc1nnc([C@@H]2C[C@H](O)[C@@H](CO)O2)s1 | 0 | nt | nt | nt | nt | nt
CN1CCN(C(=O)c2cc3sccc3n2CC(=O)c2ccccc2)CC1 | -18 | -1% | -7% | 7% | 5% | 2%
Cc1ccc(C(=O)Nc2ccon2)cc1S(=O)(=O)N1CCCCCC1 | -101* | 1% | ? | nt | 8% | ?
O=C(c1ccc(NS(=O)(=O)c2cccs2)cc1)N1CCOCC1 | -19 | 9% | nt | 6% | 25% | 0%
Cc1ccc(C2C3=C(CCCC3=O)OC3=C2C(=O)CCC3)cc1 | 7 | 5% | 24% | 1% | 14% | 37%
O=C(CCC(=O)N1Cc2ccccc2Oc2ncccc21)NCc1cccc(Cl)c1 | -5 | 19%[46.1 µM] | nt | nt | nt | nt
CCn1c(=O)cc(OCC(=O)N2CCN(c3ccc(OC)cc3)CC2)c2ccccc21 | -95* | ? | nt | nt | -20%[46.1 µM] | nt
